The record followed here is PubChem BioAssay (NCI).

Some test systems named below: DU-145 prostate; K-562 leukemia; MALME-3M melanoma; MDA-MB-231 breast; RXF 393 renal; SF-268 CNS; SF-295 CNS; SF-539 CNS; UACC-257 melanoma; M14 melanoma.
Assay in all cases: NCI-60 one-dose screen, 48 h (100 = growth as untreated, 0 = no growth, -100 = all killed)
Holding throughout (details): 10 µM unless noted

Molecules are shown by their SMILES. Several values for one entry are separate records, joined by “and”; a condition that tells them apart may be missing. Identical values can stand only once. The panel holds about 83,000 compounds, 20% with a hit somewhere; the sample as a whole holds those more often.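 Single-dose data. Exposure time 48 hours. Values below 10 considered active.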 Activity calls are given as the source filed them.

Turning to `Cc1ccnc2c1ccc1c(C)ccnc12`, the growth with DU-145 prostate was 27.4% (inactive); in the assay on K-562 leukemia it was 12% (inactive); in the assay with MALME-3M melanoma, 19.1% (inactive); in the assay on MDA-MB-231 breast, 31.9% (inactive); with RXF 393 renal, 26.2% (inactive); in the assay with SF-268 CNS, 22.8% (inactive). Further, the growth with SF-295 CNS was 18.3% (inactive); with SF-539 CNS it was -3.71% (active); in the assay with UACC-257 melanoma, 2.29% (active); in the assay on M14 melanoma it was -11.5% (active).

For `CN=C(N)N/N=C(\C)c1ccc2c(c1)Cc1cc(/C(C)=N/NC(N)=NC)ccc1-2`, the growth with DU-145 prostate is -35.5% (active); with K-562 leukemia, -7.26% (active); with MALME-3M melanoma, -65.5% (active); in the assay with MDA-MB-231 breast, -33.8% (active); in the assay with RXF 393 renal it was -21.2% (active); in the assay with SF-268 CNS it was -61% (active). Further, the growth is -28.1% (active) with SF-295 CNS, -89% (active) in the assay with SF-539 CNS, 56.5% (inactive) with UACC-257 melanoma and -85.7% (active) in the assay with M14 melanoma.

For `C1=C(c2ccccc2)C(c2ccc(OCCN3CCCCC3)cc2)Oc2ccccc21` (centres undefined), the growth with DU-145 prostate was 77.1% (inactive); in the assay with K-562 leukemia, 10.8% (inactive); in the assay on MALME-3M melanoma, 2.37% (active); in the assay on MDA-MB-231 breast it was 48.4% (inactive); with RXF 393 renal, 20.4% (inactive); with SF-268 CNS, 62.2% (inactive). Also, the growth in the assay on SF-295 CNS is 52.7% (inactive); in the assay on SF-539 CNS, 71.8% (inactive); in the assay on UACC-257 melanoma, -40.6% (active); with M14 melanoma it was -58% (active).

Take `O=C(Nc1ccccc1)c1cc(Cl)ccc1O`: the growth with DU-145 prostate is 83.7% (inactive); in the assay with K-562 leukemia, 33.8% (inactive); in the assay with MALME-3M melanoma, 40.3% (inactive); with MDA-MB-231 breast it was 70.6% (inactive); in the assay on RXF 393 renal, 79.9% (inactive); in the assay on SF-268 CNS, 66.5% (inactive). Further, the growth in the assay on SF-295 CNS was 73.1% (inactive); in the assay with SF-539 CNS, 53.2% (inactive); in the assay on UACC-257 melanoma, 14.9% (inactive); with M14 melanoma it was 50.9% (inactive).

On to `C=C(Cl)C(=NC(C)(C)C)Nc1ccccc1C`, for which the growth in the assay on DU-145 prostate was 87.1% (inactive); in the assay with K-562 leukemia it was 19.8% (inactive); in the assay on MALME-3M melanoma, 83.9% (inactive); with MDA-MB-231 breast, 91.3% (inactive); in the assay on RXF 393 renal it was 103% (inactive); with SF-268 CNS it was 101% (inactive). Further, the growth in the assay on SF-295 CNS is 99.3% (inactive); in the assay on SF-539 CNS it was 99.3% (inactive); with UACC-257 melanoma, 100% (inactive); in the assay with M14 melanoma it was 85.1% (inactive).

Turning to `Nc1ncnc2c1ncn2C1OC(CO)C(O)C1O` (centres undefined), the growth in the assay on DU-145 prostate was 116% (inactive) and 47.5% (inactive) and 106% (inactive); in the assay on K-562 leukemia, 93.5% (inactive) and 26.1% (inactive) and 116% (inactive); with MALME-3M melanoma, 147% (inactive) and 107% (inactive) and 128% (inactive); with MDA-MB-231 breast, 122% (inactive) and 52.5% (inactive) and 113% (inactive); in the assay with RXF 393 renal it was 115% (inactive) and 103% (inactive); with SF-268 CNS it was 106% (inactive) and 121% (inactive) and 102% (inactive). Further, the growth was 105% (inactive) and 104% (inactive) and 100% (inactive) in the assay on SF-295 CNS; 109% (inactive) and 98% (inactive) and 91.5% (inactive) in the assay with SF-539 CNS; 84.9% (inactive) and 124% (inactive) and 105% (inactive) in the assay on UACC-257 melanoma; 111% (inactive) and 115% (inactive) in the assay with M14 melanoma.

With `CN1c2ccccc2C(C)(C)C12C=Cc1cc(O)ccc1O2` (centres undefined), the growth is 52.1% (inactive) in the assay on DU-145 prostate; 12% (inactive) with K-562 leukemia; 69.1% (inactive) in the assay with MALME-3M melanoma; 60.9% (inactive) in the assay with MDA-MB-231 breast; 57.1% (inactive) with RXF 393 renal; 15.4% (inactive) in the assay on SF-268 CNS. Moreover, the growth in the assay with SF-295 CNS was 55.9% (inactive); in the assay with SF-539 CNS, 25.8% (inactive); in the assay on UACC-257 melanoma it was 56.7% (inactive); in the assay with M14 melanoma, 17.9% (inactive).

As to `O=C1c2cccnc2-c2nccc3c2c1nc1cc(Br)ccc13`, the growth with DU-145 prostate was -88.9% (active) and -99.9% (active); with K-562 leukemia, -87.4% (active) and -25.6% (active); in the assay with MALME-3M melanoma, 8.18% (active); with MDA-MB-231 breast, -9.52% (active) and -58% (active); in the assay with RXF 393 renal, -51.7% (active) and -90.9% (active); in the assay with SF-268 CNS it was -1.91% (active) and -63.6% (active). The growth is 0% (active) and -84.3% (active) in the assay with SF-295 CNS; -87.2% (active) and -90.5% (active) in the assay with SF-539 CNS; -78.4% (active) and -83.7% (active) in the assay with UACC-257 melanoma; -77.1% (active) in the assay with M14 melanoma.

`S=C(NCCNC(=S)[S][Sn]([c]1ccccc1)([c]1ccccc1)[c]1ccccc1)[S][Sn]([c]1ccccc1)([c]1ccccc1)[c]1ccccc1`: the growth in the assay with DU-145 prostate was -96.1% (active); in the assay on MALME-3M melanoma, -70.4% (active); in the assay with MDA-MB-231 breast, -82.1% (active); in the assay on RXF 393 renal it was -99.7% (active); in the assay on SF-268 CNS, -90.9% (active); with SF-295 CNS it was -83.5% (active). Also, the growth in the assay with SF-539 CNS is -81.7% (active); in the assay with UACC-257 melanoma, -100% (active); with M14 melanoma, -94% (active).

Take `O=C(Oc1cccc2cccnc12)c1ccccc1`: the growth in the assay with DU-145 prostate was 92.9% (inactive) and 107% (inactive); in the assay with K-562 leukemia, 48.5% (inactive); with MALME-3M melanoma, 89.8% (inactive) and 99% (inactive); in the assay with MDA-MB-231 breast it was 84.5% (inactive) and 104% (inactive); in the assay on RXF 393 renal it was 99.5% (inactive) and 108% (inactive); with SF-268 CNS it was 87.1% (inactive) and 102% (inactive). Further, the growth was 97.5% (inactive) and 98.7% (inactive) with SF-295 CNS; 97.9% (inactive) and 106% (inactive) in the assay with SF-539 CNS; 86% (inactive) and 96.8% (inactive) with UACC-257 melanoma; 83.2% (inactive) and 96.9% (inactive) in the assay with M14 melanoma.

With `COC(=O)Nc1nc2ccc(C(=O)c3ccccc3)cc2[nH]1`, the growth with DU-145 prostate was 26.8% (inactive) and -20.2% (active) and -19.3% (active); with K-562 leukemia it was 6.5% (active) and 4.72% (active) and 4.39% (active); in the assay with MALME-3M melanoma, 26.5% (inactive) and 58.6% (inactive) and 54.1% (inactive); in the assay on MDA-MB-231 breast, 51.3% (inactive) and 25.5% (inactive) and 38% (inactive); with RXF 393 renal, -12.3% (active) and -5.96% (active); in the assay with SF-268 CNS it was 53.7% (inactive) and 21.3% (inactive) and 27.4% (inactive). The growth in the assay with SF-295 CNS was 0.877% (active) and -10.3% (active) and -13.1% (active); in the assay with SF-539 CNS, 2.99% (active) and -28.1% (active) and -34% (active); in the assay with UACC-257 melanoma, 61% (inactive) and 77.2% (inactive) and 69.8% (inactive); in the assay on M14 melanoma, -24.2% (active) and 0.911% (active) and 20.7% (inactive).

As to `COc1ccccc1OC(=O)Oc1ccccc1OC`, the growth with DU-145 prostate is 112% (inactive) and 96% (inactive); with K-562 leukemia, 125% (inactive) and 104% (inactive); with MALME-3M melanoma it was 94.8% (inactive) and 98.5% (inactive); with MDA-MB-231 breast it was 103% (inactive) and 107% (inactive); with RXF 393 renal, 102% (inactive) and 113% (inactive); in the assay with SF-268 CNS, 111% (inactive) and 94.9% (inactive). Moreover, the growth with SF-295 CNS was 106% (inactive) and 103% (inactive); in the assay on SF-539 CNS, 121% (inactive) and 103% (inactive); in the assay with UACC-257 melanoma, 97.6% (inactive) and 115% (inactive); in the assay with M14 melanoma, 103% (inactive) and 99.7% (inactive).
